Among the data in PubChem BioAssay AID449739 (Vanderbilt High Throughput Screening Facility, 2010) are B-score values, retold here.

Molecules are shown by their SMILES. Out of some 100,000 compounds screened, about 4,200 (4.2%) were called active.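 Rule for the calls: active = single-dose well whose peak fluorescence ratio is a statistical outlier from its plate by either plate-standardised score or position-corrected B-score; inactive = the rest.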 The list comes from a sample in which actives are over-represented; it also holds similar structures and randomly drawn compounds.

For this assay, the target named is Voltage-dependent T-type calcium channel subunit alpha-1H (Homo sapiens) (UniProt O95180). The assay can be described thus: Cav3.2 calcium influx blockers – cell-based, Fluo-4 calcium fluorescence, FDSS, MLSMR library, primary screen (AID 449739). The following applies: Cav3.2-expressing cells, at 10 µM, stronger effect = lower value.
Chain of Voltage-dependent T-type calcium channel subunit alpha-1H (Homo sapiens) (O95180 whole entry, looked up): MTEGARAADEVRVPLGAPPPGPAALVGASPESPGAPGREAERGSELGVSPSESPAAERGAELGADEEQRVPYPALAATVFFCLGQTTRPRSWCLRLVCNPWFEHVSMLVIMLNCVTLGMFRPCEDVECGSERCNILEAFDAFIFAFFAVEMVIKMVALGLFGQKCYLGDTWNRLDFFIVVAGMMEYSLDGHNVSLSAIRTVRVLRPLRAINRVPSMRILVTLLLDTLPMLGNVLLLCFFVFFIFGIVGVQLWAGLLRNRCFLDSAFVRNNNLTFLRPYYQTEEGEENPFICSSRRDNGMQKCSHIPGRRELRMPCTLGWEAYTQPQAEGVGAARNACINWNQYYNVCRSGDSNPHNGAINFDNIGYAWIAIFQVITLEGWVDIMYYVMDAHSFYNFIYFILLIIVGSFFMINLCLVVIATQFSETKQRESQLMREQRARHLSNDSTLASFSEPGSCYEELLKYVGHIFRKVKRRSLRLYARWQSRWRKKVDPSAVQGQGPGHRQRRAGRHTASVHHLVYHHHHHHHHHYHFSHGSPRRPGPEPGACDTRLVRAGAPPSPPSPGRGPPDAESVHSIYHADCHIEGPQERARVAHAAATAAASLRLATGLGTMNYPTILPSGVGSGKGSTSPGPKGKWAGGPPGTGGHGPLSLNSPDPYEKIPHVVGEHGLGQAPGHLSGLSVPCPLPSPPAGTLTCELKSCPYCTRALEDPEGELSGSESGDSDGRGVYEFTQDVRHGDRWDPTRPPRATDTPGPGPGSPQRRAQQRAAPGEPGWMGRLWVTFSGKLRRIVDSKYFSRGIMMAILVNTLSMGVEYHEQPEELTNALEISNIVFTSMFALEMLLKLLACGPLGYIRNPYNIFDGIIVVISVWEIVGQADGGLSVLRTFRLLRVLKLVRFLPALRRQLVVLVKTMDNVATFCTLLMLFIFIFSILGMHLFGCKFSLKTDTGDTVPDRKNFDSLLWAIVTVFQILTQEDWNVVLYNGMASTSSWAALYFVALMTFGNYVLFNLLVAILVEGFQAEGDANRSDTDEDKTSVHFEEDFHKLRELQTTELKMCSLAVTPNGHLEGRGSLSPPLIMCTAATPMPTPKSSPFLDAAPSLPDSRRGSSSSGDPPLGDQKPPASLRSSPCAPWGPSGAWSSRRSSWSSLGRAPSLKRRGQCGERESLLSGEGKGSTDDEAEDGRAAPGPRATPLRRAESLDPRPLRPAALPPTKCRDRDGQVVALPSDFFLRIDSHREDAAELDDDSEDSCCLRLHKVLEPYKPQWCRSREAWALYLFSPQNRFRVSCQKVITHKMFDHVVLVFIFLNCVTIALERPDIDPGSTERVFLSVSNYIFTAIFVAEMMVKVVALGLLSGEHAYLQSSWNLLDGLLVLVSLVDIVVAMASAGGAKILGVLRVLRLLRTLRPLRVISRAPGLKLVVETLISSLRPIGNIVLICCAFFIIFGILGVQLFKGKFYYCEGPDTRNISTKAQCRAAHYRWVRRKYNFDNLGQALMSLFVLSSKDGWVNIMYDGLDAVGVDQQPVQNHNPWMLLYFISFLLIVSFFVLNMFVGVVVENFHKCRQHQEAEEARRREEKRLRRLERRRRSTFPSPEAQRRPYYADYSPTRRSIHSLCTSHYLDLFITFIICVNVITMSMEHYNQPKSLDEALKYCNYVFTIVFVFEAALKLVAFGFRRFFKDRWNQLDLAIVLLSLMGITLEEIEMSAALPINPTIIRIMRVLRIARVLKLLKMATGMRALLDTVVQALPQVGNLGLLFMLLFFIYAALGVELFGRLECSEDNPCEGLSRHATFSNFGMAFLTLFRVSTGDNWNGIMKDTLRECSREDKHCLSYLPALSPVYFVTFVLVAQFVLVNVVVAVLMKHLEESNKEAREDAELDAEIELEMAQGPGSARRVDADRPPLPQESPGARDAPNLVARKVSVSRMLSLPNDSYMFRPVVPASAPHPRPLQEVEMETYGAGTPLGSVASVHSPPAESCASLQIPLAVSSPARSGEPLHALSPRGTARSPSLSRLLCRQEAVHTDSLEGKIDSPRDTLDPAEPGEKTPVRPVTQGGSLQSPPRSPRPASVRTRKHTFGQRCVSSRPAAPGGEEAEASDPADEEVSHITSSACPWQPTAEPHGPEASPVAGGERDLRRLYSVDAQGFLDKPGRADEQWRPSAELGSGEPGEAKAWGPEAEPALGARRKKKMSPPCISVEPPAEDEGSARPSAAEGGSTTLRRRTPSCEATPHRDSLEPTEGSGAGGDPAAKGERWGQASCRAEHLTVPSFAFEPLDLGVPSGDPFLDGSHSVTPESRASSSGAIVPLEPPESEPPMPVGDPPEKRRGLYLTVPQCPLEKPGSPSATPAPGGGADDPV
Regarding `CCS(=O)(=O)c1ccc2oc(SCC(=O)N3c4ccccc4CC3C)nc2c1` (configuration not stated), the B-score was 0.393 (inactive).
Consider `Nn1c(SCC(=O)NC(=O)NC2CCCC2)nnc1-c1ccccc1F`, for which the B-score is 0.0138 (inactive).
For `Cc1ccc(S(=O)(=O)N(CC(=O)N2CCc3ccccc3C2)c2cccc(Cl)c2)cc1` the value was -5.57 (active); for `COC(=O)CCCC1=CC2=C(c3ccccc3)C(=O)C(C)(OC(=O)C3CCCC3)C(=O)C2=CN1c1ccc(OC)cc1` (configuration not stated), 0.00545 (inactive); for `COc1ccc(NC(=O)c2c(SC)nsc2SC)cc1`, 0.226 (inactive).
For the molecule `COc1ccc(Cl)cc1C(=O)NCC#N`, the B-score is 0.746 (inactive).
Regarding `CCCc1[nH]nc2c1C(c1c(C)nn(-c3ccccc3)c1Cl)C(C#N)=C(N)O2` (configuration not stated), the B-score was -4.44 (active).
Take `O=C(Nc1ccn(Cc2ccccc2F)n1)c1ccc(COc2ccc(Cl)cc2Cl)o1`: the B-score was -5.79 (active).
With `CC(=O)c1cnn(-c2cc(Oc3ccc(F)cc3)ncn2)c1C` the figure was -0.109 (inactive); with `C=CCOC(=O)C1=C(C)NC(C)=C(C(=O)OCC=C)C1c1cccs1`, -3.25 (inactive).
As for `N#Cc1ccc(-c2ccc(F)cc2)nc1Sc1ccccc1`, the B-score is -0.0447 (inactive).
For `CC(Sc1nc2c([nH]c3ccccc32)c(=O)n1C)c1ccccc1` (configuration not stated), the B-score is 0.215 (inactive).
Regarding `N#CCc1c(C#N)c(N)nc(N2CCCC2)c1C#N`, the B-score was 0.949 (inactive).
For the molecule `Cc1ccc(-n2c(C)cc(/C=N/Nc3ccc([N+](=O)[O-])cn3)c2C)c(C)c1`, the B-score was -3.21 (inactive).
With `COc1cccc(N(CC(=O)Nc2cccc(N(C)S(C)(=O)=O)c2)S(C)(=O)=O)c1` the figure was -1.19 (inactive); with `CCOc1ccc(C(CCc2ccccc2)NC(=O)c2ccc(OC)c(OC)c2)cc1OCC` (configuration not stated), -1.85 (inactive).
`Cc1cc(C)cc(NC(=O)c2cccc(NC(=O)C3C4CC5OC(=O)C3C5C4)c2)c1` (configuration not stated): the B-score is -0.673 (inactive).
Take `COc1ccccc1C1/C(=C(/O)c2ccc(OC(C)C)cc2)C(=O)C(=O)N1c1cc(C)on1` (configuration not stated): the B-score is -0.532 (inactive).
As for `COc1cccc2c1OCC(C(=O)NCc1ccc(Cl)cc1Cl)=C2`, the B-score is -1.48 (inactive).
For `CCOc1ccccc1Oc1cn[nH]c1-c1ccc(OC)cc1O` the value was -3.81 (active).
With `COc1cc([C@H](Cc2ccccc2)NC(C)=O)oc(=O)c1` the figure was -0.786 (inactive); with `COc1ccc(C(F)(F)F)cc1N/C=C\c1nnnn1-c1ccc(C)cc1`, -3.02 (inactive); with `COc1ccc2nc(SCC(=O)Nc3c(C)cc(C)cc3C)[nH]c2c1`, -0.844 (inactive).
For `COc1ccc(NC(=O)Cn2c(-c3ccc(OC)cc3)cn(-c3ccc(C)cc3)c2=O)cc1` the value was -4.33 (active); for `CCOc1cc(C)c(Cl)cc1S(=O)(=O)n1nnc2ccccc21`, -2.51 (inactive).
With `Cc1ccc(/C=N\n2c(-c3ccccc3)n[nH]c2=S)s1`, the B-score was -0.0777 (inactive).
`C/C(=N/NC(=O)c1ccc(NC(=O)c2ccc(F)cc2)cc1)c1ccccc1`: the B-score was 0.425 (inactive).
With `COc1ccccc1-c1nnc(SCC(=O)N2CC(C)CC(C)C2)o1` (configuration not stated), the B-score was 0.0644 (inactive).
For the molecule `COC(=O)C1C(=O)NCC1c1ccc(OC)cc1` (configuration not stated), the B-score was 0.134 (inactive).
Consider `Cc1ccccc1-c1nc(CS(=O)(=O)CC(=O)N2CCc3ccccc3C2)c(C)o1`, for which the B-score was -4.63 (active).
`COCCNC(=O)Cn1cc(C(=O)c2cccs2)c2ccccc21`: the B-score was 0.167 (inactive).
Turning to `CCOC(=O)CN1C(=O)N[C@@H](c2ccc(Br)cc2)C(C(C)=O)=C1C`, the B-score is 1.08 (inactive).
`CC(C)(C)NCC(O)COc1cccc2[nH]c(=O)[nH]c12` (configuration not stated): the B-score was 2.63 (inactive).
Regarding `CCC(C)[C@@H](C(=O)N1CCNCC1)n1cc(CCCCN)nn1` (some centres not stated), the B-score is 0.219 (inactive).
For `c1cncc(-c2nnc3n2C2(CCCCC2)Cc2ccccc2-3)c1` the value was 0.419 (inactive); for `O=C(CSc1nnc(-c2cccs2)n1-c1ccccc1)NCc1ccco1`, 0.148 (inactive); for `CC1Cc2ccccc2N1C(=O)CSc1nc2ccccc2o1` (configuration not stated), -4.15 (active).
On to `CC(C)NC(=O)CSc1ccccc1C(=O)NCc1ccc2c(c1)OCO2`, for which the B-score is 0.374 (inactive).
For `COc1ccc(CCNC(=O)C2CCN(c3nn4c(=O)cc(C)nc4s3)CC2)cc1OC` the value was 0.351 (inactive); for `Cc1ccc2cc(CCNC(=O)c3ccc4c(c3)OCO4)c(=O)[nH]c2c1`, 0.446 (inactive); for `CC(C)n1cnc2c(Nc3cccc(Cl)c3)nc(N(CCO)CCCO)nc21`, -0.405 (inactive).
With `Cc1nn(C(=O)c2ccoc2C)c(N)c1-c1ccccc1` the figure was -1.25 (inactive); with `Cc1cc(C)c2nc(NC(=O)c3ccc4c(c3)OCO4)sc2c1`, 0.981 (inactive).
With `CCCOc1ccc(N2C(=O)CC(N(CCc3ccc(S(N)(=O)=O)cc3)C(C)=O)C2=O)cc1` (configuration not stated), the B-score is -0.148 (inactive).
With `CC1=C(C(=O)Nc2ccccc2)C(c2ccco2)C(C#N)=C(SCC(N)=O)N1` (configuration not stated) the figure was -0.16 (inactive).
With `N=c1ccn(CC(=O)NC(N)=O)c2ccccc12` the figure was 1.07 (inactive).
On to `CC(=O)c1cnc(SCCN2C(=O)c3ccccc3C2=O)nc1C`, for which the B-score is -0.173 (inactive).
For `CCOC(=O)c1cc2n(c1C)-c1ccccc1C2=O` the value was -0.985 (inactive).
As for `CCOC(=O)Nc1ccccc1N1C(=O)c2ccccc2C1=O`, the B-score is 0.477 (inactive).
As to `CCOC(=O)c1cc2n(c1N)-c1ccccc1C2=O`, the B-score was -9.74 (active).
With `CSc1nc(N(C)NC(=O)c2cccc(C)c2)c2ccccc2n1` the figure was -7.16 (active); with `CN(NC(=O)c1ccccc1)c1nc2ccccc2nc1C(F)(F)F`, -0.171 (inactive).
With `COc1ccc(C(=O)NN(C)c2nc(-c3ccccc3)cc(C)c2S(C)(=O)=O)cc1` the figure was 1.17 (inactive); with `O=C(/C=C/c1ccccc1)N/C(=C/c1ccccc1)C(=O)Nc1ccccc1O`, -8.64 (active); with `O=C(/C=C/c1ccccc1)c1ccccc1O`, 0.49 (inactive).
With `CCc1ccccc1NC(=O)/C(=C/c1ccccc1)c1ccccc1` the figure was -4.21 (inactive); with `COC(=O)c1c(-c2ccsc2)oc2ccc(-c3cc(OC)c(OC)c(OC)c3)cc12`, -0.846 (inactive); with `CCO[C@@H]1OC(C(=O)N2CCOCC2)=C[C@H](C)[C@H]1CCCO`, 0.155 (inactive).
On to `Cc1ccc(NC(=O)N2CCSc3ccccc32)cc1`, for which the B-score was -0.746 (inactive).
As to `Cc1ccc(CN(N=Nc2nonc2N)c2nonc2N)c(C)c1`, the B-score was -6.83 (active).
For `c1ccc(COc2ccccc2CNCc2cccnc2)cc1` the value was -0.314 (inactive); for `CC1(C)CC(=O)C(C=NCCN2CCN(C(=S)Nc3cccc(Cl)c3)CC2)=C(O)C1`, -0.563 (inactive).
With `Cc1ccc(C)c(CSc2nc(-c3ccco3)nc3c2c(=O)n(C)c(=O)n3C)c1` the figure was -0.668 (inactive); with `COc1ccc(CNC(=O)C2CC(c3ccc(C(F)(F)F)cc3)=NO2)cc1` (configuration not stated), -2.34 (inactive); with `O=C(C1=C[C@H](c2coc3ccccc3c2=O)C[C@H](OCc2ccc(CO)cc2)O1)N1CCN(Cc2ccccc2)CC1`, -1.94 (inactive).
In the case of `O=C1NC[C@@H](Cc2ccc(O)cc2)N(CCc2cccc(F)c2)C1=O`, the B-score was -1.22 (inactive).
As for `CCN1C(=O)N[C@@H](c2ccccc2)C(C(=O)OC)=C1C`, the B-score was -0.116 (inactive).
Take `COCCN1C(=O)N[C@@H](c2ccccc2)C(C(=O)OC)=C1C`: the B-score is 0.0333 (inactive).
With `COC(=O)C1=C(C)N(C)C(C)=C(C(=O)OC)C1c1cccc(Br)c1`, the B-score is -4.38 (active).
With `CCc1ccc(/C=N/NC(=O)c2ccc(OC3CCCC3)cc2)s1`, the B-score was -0.109 (inactive).
For `CCOC(=O)C1=C(CN2CCc3ccccc32)NC(=O)NC1c1cc(C)ccc1C` (configuration not stated) the value was 0.647 (inactive); for `CCOC(=O)C1=C(CN2CCc3ccccc32)NC(=O)NC1c1ccc(Cl)cc1` (configuration not stated), -5.78 (active); for `CCOC(=O)C1=C(CN2CCc3ccccc32)NC(=O)NC1c1cccc([N+](=O)[O-])c1` (configuration not stated), -1.81 (inactive).
Regarding `CCOC(=O)Cc1csc(NC(=O)CSc2nc(C)cc(=O)[nH]2)n1`, the B-score is -5.95 (active).
Take `COc1ccc(CNC(=O)C2(CC3CC(c4ccccc4)=NO3)CCN(C(=O)c3cccc(O)c3)CC2)cc1` (configuration not stated): the B-score was -0.683 (inactive).
With `COC(=O)[C@H](Cc1ccccc1)NC(=O)[C@@H]1C[C@H]1[C@@H](NC(=O)OCc1ccccc1)c1ccccc1` the figure was 0.0644 (inactive).
For `COC(=O)c1sccc1NC(=O)CCC1CCCC1` the value was -0.847 (inactive); for `Cc1ccc(C(=O)Nc2ccc3c(c2)OCO3)cc1S(=O)(=O)N1CCCCC1`, -5.28 (active).
Turning to `c1ccc(Nc2n[nH]nc2-c2ccccc2)cc1`, the B-score is -7.14 (active).
As to `O=C(NC1CC1)C1=C[C@H](c2c[nH]c3ccccc23)C[C@H](OCc2ccc(CO)cc2)O1`, the B-score is -0.0426 (inactive).
For `Cc1cc(N2C(=O)C(=O)/C(=C(/O)c3ccc(Cl)cc3)C2c2cccc(Br)c2)no1` (configuration not stated) the value was -7.89 (active).
With `COc1cc(OC)c2ccc(=O)oc2c1C(CCN1CCN(c2ccccc2)CC1)c1ccc2c(c1)OCO2` (configuration not stated) the figure was -0.318 (inactive); with `C=CCn1c(COc2ccccc2)nnc1SCC(=O)NCC(=O)OCC`, 0.062 (inactive).
With `O=C1c2ccccc2NC(c2ccc(-c3cccc(Cl)c3)o2)N1O` (configuration not stated) the figure was -6.09 (active); with `Cc1cc(NC(=O)CCC(=O)N(CC(=O)NCC2CCCO2)c2ccccc2C)no1` (configuration not stated), 0.22 (inactive).
On to `CCOc1ccc(OCC)c(-c2c(=O)n(OCc3ccc(Cl)cc3)c3ccccc3[n+]2[O-])c1`, for which the B-score was -1.31 (inactive).
For `O=C1CCCC2=C1C(c1ccccc1)n1c(s/c(=C/c3cccc(F)c3)c1=O)=N2` (configuration not stated) the value was 0.975 (inactive); for `COc1ccc(N2CCN(C(=O)c3ccc4c(Cl)c5c(nc4c3)CCCC5)CC2)cc1`, -0.0196 (inactive); for `CCC(CC)C(=O)N1CC(=O)Nc2ccc(Br)cc2C1c1ccccc1` (configuration not stated), -4.79 (active).
For `CC1C/C(=N/NC(=O)c2cccs2)CC(C)(C)C1` (configuration not stated) the value was 0.092 (inactive); for `C#CCOCCOCCOCCNc1nc(N2CCN(C(=O)[C@H](C(C)C)n3cc(CCO)nn3)CC2)nc(N2CCN(C(=O)[C@H](C(C)C)n3cc(CCO)nn3)CC2)n1`, 0.0404 (inactive); for `CCOC(=O)c1ccc(NC(=O)c2nc[nH]c2C(=O)NCc2ccccc2)cc1`, -0.706 (inactive).
